Source: PubChem BioAssay (The Scripps Research Institute Molecular Screening Center)
pPAFAH inh = pPAFAH enzyme inhibitors, primary screen, biochemical, fluorescence polarization, human; Platelet-activating factor acetylhydrolase (Homo sapiens), Q13093; recombinant pPAFAH, FP-rhodamine probe fluorescence polarization; inhibition, % at 3.39 µM; 330,000 compounds, 1.5% hits; AID 463082, 2010;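 active = inhibition above the mean inhibition across the screen plus 3 SD, cut at about 25% in these data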;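 also: inhibitors block binding of the rhodamine activity-based probe so polarization drops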
Target sequence (Q13093 whole entry, looked up): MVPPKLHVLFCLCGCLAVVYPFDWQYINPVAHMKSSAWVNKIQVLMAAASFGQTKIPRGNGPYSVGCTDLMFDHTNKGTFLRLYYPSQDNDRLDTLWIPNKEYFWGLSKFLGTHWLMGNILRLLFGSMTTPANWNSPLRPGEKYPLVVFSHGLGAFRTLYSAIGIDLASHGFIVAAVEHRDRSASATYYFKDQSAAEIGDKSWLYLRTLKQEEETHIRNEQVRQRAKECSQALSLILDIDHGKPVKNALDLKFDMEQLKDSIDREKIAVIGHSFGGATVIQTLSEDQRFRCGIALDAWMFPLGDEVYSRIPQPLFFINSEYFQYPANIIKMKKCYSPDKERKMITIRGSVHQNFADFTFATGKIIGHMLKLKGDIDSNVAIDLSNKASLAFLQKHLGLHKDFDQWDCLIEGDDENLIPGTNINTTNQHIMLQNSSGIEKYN
PAFAH1B2 FP inh = PAFAH1B2 enzyme inhibitors, primary screen, biochemical, fluorescence polarization, human | recombinant PAFAH1B2, FP-rhodamine activity probe | inhibition, % at 3.39 µM | 340,000 compounds, 1.2% hits;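 active = inhibition above the mean of all tested compounds plus 3 SD, cut at about 24% in these data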
Fam108B counter = mouse Fam108B serine hydrolase inhibitors, primary screen, counter-screen for RBBP9 inhibitor project, biochemical, fluorescence polarization; recombinant Fam108B, FP-Rh probe fluorescence polarization; inhibition, % at 9.51 µM; 300,000 compounds, 0.33% hits; AID 1947, 2009;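 active = inhibition above the screen mean inhibition plus 3 SD, computed separately per campaign, cut at about 18% in these data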;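 also: inhibitors lower polarization as less probe binds the enzyme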
PAFAH2 FP inh = PAFAH2 enzyme inhibitors, primary screen, biochemical, fluorescence polarization, human; Platelet-activating factor acetylhydrolase 2, cytoplasmic (Homo sapiens), Q99487; recombinant PAFAH2, FP-rhodamine activity probe; inhibition, % at 3.39 µM; 340,000 compounds, 0.99% hits;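 active = inhibition above the mean over all tested compounds plus 3 SD, cut at about 30% in these data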;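 also: inhibitors block probe labeling of enzyme so polarization drops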
PME-1 inh = PME-1 inhibitors via competitive probe labeling, primary screen, biochemical, fluorescence polarization, FP-Rh probe, HTS. Protein phosphatase methylesterase 1 (Homo sapiens), Q9Y570. recombinant PME-1. inhibition, % at 5.9 µM. 320,000 compounds, 0.53% hits. AID 2130, 2009;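 active = inhibition above the campaign mean of all compounds plus 3 SD, cut at about 26% in these data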;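 also: competitive labeling of PME-1 active site by serine hydrolase directed probe; inhibitors block probe labeling so polarization falls and inhibition rises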
PAFAH1B3 FP inh = PAFAH1B3 enzyme inhibitors, primary screen, biochemical, fluorescence polarization, human | recombinant PAFAH1B3, FP-rhodamine probe | inhibition, % at 3.39 µM | 340,000 compounds, 0.28% hits;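 active = inhibition above the screen-wide average of all tested compounds plus 3 SD, cut at about 25% in these data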
Target sequence (Q15102 whole entry, looked up): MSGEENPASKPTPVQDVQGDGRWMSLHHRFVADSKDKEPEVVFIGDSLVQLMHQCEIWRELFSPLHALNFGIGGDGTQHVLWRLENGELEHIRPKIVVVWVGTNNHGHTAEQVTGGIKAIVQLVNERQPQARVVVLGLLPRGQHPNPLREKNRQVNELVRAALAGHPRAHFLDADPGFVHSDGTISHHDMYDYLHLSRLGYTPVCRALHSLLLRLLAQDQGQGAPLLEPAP
PAFAH2 FP conf = PAFAH2 enzyme inhibitors, confirmation, biochemical, fluorescence polarization, human; shares compounds with PAFAH2 FP inh; recombinant PAFAH2, FP-rhodamine activity probe; AID 493030, 2011; inhibition, % at 3.39 µM; 2,300 compounds, 65% hits;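 active = mean inhibition over three repeats above a set limit taken from the earlier primary screen, cut at about 30% in these data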;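 also: inhibitor blocks binding of rhodamine activity probe so polarization falls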
Of the large screens only hits and unclear results are named; the others gave an inactive call (follow-up assays come after a bar, where shown). Compounds with a hit are over-represented: about 2.9% of the library has one in this group of screens.

O=C(Cc1ccccc1)NCCc1ccc(Cl)cc1Cl	none
O=C(COC(=O)/C=C/c1ccco1)NCCc1ccccc1	PAFAH2 FP inh 32 | PAFAH2 FP conf inactive
COc1cccc(/C=C/C(=O)OCC(=O)Nc2cc(S(=O)(=O)N3CCOCC3)ccc2C)c1	PAFAH2 FP inh 55 | PAFAH2 FP conf 42
O=Cc1ccc(O)c(O)c1	none
CCc1ccc([C@H]2C(C(=O)O)=C[C@@H](CC3CCCC3)N2S(=O)(=O)c2ccc(C)cc2)cc1	none (no result: Fam108B counter, PME-1 inh)
O=C1CC(c2ccccc2)CN1C(=O)c1cncc(Br)c1 (stereo unspecified)	PAFAH2 FP inh 64 | PAFAH2 FP conf 61
O=C1CCC/C=C\C[C@@H](CC(=O)N(CCO)Cc2ccccc2)C(=O)N[C@H](c2ccccc2)CO1	PAFAH2 FP inh 66.2 (no result: Fam108B counter, PME-1 inh) | PAFAH2 FP conf 56.3
O=C(COC(=O)C1=COCCO1)NC1CCCCCCC1	PAFAH2 FP inh 76 | PAFAH2 FP conf 74
CCOc1ccc(S(=O)(=O)Nc2ccc(C(=O)NCCCN3CCOCC3)cc2)cc1	none
CN(C)c1ccc(NC(=O)CSc2nnc(-c3ccco3)c(-c3ccco3)n2)cc1	none
O=C1/C(=C/c2ccco2)SC(=S)N1c1cccnc1	PAFAH2 FP inh 32 (no result: pPAFAH inh, Fam108B counter, PME-1 inh) | PAFAH2 FP conf inactive
N=c1sc2ccccc2n1-c1ccccc1	none
Cc1ccsc1C(=O)OCC(=O)Nc1cccc(S(=O)(=O)NC2=NCCCCC2)c1	PAFAH2 FP inh 46 | PAFAH2 FP conf 33
O=C(Cn1ccc2ccccc2c1=O)NCC(=O)Nc1ccc(F)cc1F	none
COc1ccc(N2CC(O)=C(c3nc(-c4ccc(F)cc4)cs3)C2=N)cc1OC	PAFAH2 FP inh 41 | PAFAH2 FP conf 42
O=C1CC(c2ccccc2Cl)=NN(c2ncnc3ccccc23)C1=O	none
O=C(OCc1nc2ccccc2c(=O)[nH]1)c1cccs1	PAFAH2 FP inh 42 | PAFAH2 FP conf inactive
O=C(OCC(=O)c1cccc2ccccc12)c1ccc(CO)cc1	PAFAH2 FP inh 48 | PAFAH2 FP conf inactive
COc1ccccc1CN(C)C(=O)COC(=O)c1c(C)noc1C	none (no result: Fam108B counter, PME-1 inh)
NS(=O)(=O)c1ccc(CNC(=O)c2cc(=O)c3cc(Cl)ccc3o2)cc1	none
O=C1C(=O)N(CCCN2CCOCC2)C(c2ccc(F)cc2)/C1=C(\O)c1ccc2c(c1)OCCO2 (stereo unspecified)	PAFAH2 FP inh 48.4 | PAFAH2 FP conf inactive
COC(=O)C1=C[C@@H](C(=O)OC)[C@@H]2C3=C(C(=O)[C@@]2(C)NC(=O)c2ccccc2)[C@H](c2ccccc2)[C@@H]2C(=O)NC(=O)[C@@H]2[C@@H]3C1	none
O=C(COC(=O)c1ccc2c(c1)OCCO2)NCCc1ccccc1	PAFAH2 FP inh 46 (no result: Fam108B counter, PME-1 inh) | PAFAH2 FP conf 41
N#Cc1ccc(Cl)cc1NC(=O)COC(=O)c1cccc(S(=O)(=O)N2CCOCC2)c1	PAFAH2 FP inh 46 (no result: Fam108B counter) | PAFAH2 FP conf 38
CCOc1ccccc1NC(=O)CSc1nnc(CCC(=O)Nc2ccccc2F)n1C	none
CC(=O)Oc1ccccc1/C=C/c1nc2ccccc2c(=O)o1	PAFAH2 FP inh 86 | PAFAH2 FP conf 70
O=C(NCC1CCCO1)C(Cc1ccccc1)N1C(=O)C2C3C=CC(C4CC34)C2C1=O (stereo unspecified)	PAFAH2 FP inh 43 | PAFAH2 FP conf inactive
COc1ccc(C(=O)OCC(=O)N2CCc3ccccc3C2)cc1OC	PAFAH2 FP inh 53 (no result: Fam108B counter, PME-1 inh) | PAFAH2 FP conf 45
N=c1c(S(=O)(=O)c2ccccc2)cc2c(=O)n3ccccc3nc2n1CCCN1CCOCC1	none
O=C(O)CCC(=O)Nc1ccc(C(=O)OCC(=O)c2ccc(Cl)cc2Cl)cc1	PAFAH2 FP inh 62 | PAFAH2 FP conf 51
Cc1ccc(/C=C/C(=O)OCC(=O)NCc2ccccc2)o1	PAFAH2 FP inh 52 (no result: pPAFAH inh, Fam108B counter, PME-1 inh) | PAFAH2 FP conf 40
COc1ccccc1/C=C/C(=O)OCC(=O)NCc1ccc2c(c1)OCO2	PAFAH2 FP inh 51 (no result: Fam108B counter, PME-1 inh) | PAFAH2 FP conf 33
Cn1c(=O)c2c(nc(NN=C3CCCC3)n2C)n(C)c1=O	none
O=C(COC(=O)C1=COCCO1)Nc1ccc([N+](=O)[O-])cc1C(F)(F)F	PAFAH2 FP inh 32 (no result: Fam108B counter) | PAFAH2 FP conf inactive
O=C1C(Cl)=C(N2CCCCC2)C(=O)C(Cl)=C1c1cnc(N2CCCCC2)s1	PAFAH2 FP inh 31 (no result: pPAFAH inh, Fam108B counter, PME-1 inh) | PAFAH2 FP conf inactive
NC(=O)c1cccc(N=Cc2cc(Cl)cc(Cl)c2O)c1	none (no result: pPAFAH inh, Fam108B counter, PME-1 inh)
CN(Cc1nccs1)C(=O)C1CCC(=O)N(CCCc2ccccc2)C1 (stereo unspecified)	PAFAH2 FP inh 31 (no result: pPAFAH inh, Fam108B counter, PME-1 inh) | PAFAH2 FP conf inactive
CC(=O)N(/N=C1\Sc2ccccc2C1=O)c1ccc(C)cc1C	none
O=C(OCc1nnc(-c2ccccc2)o1)c1cccc(S(=O)(=O)N2CCOCC2)c1	PAFAH2 FP inh 57.2 | PAFAH2 FP conf 40.5
Cc1ccc(S(=O)(=O)NCCc2ccc(S(N)(=O)=O)cc2)cc1	none
Nc1nnc(SCC(=O)c2ccccc2)s1	none
O=C(OCn1nnc2ccccc2c1=O)c1cccs1	PAFAH2 FP inh 47 | PAFAH2 FP conf 37
Cc1cc(/C=C(\C#N)c2nc3ccccc3[nH]2)c(C)n1C	none
Cc1ccsc1C(=O)OCc1nnc(-c2ccccc2)o1	PAFAH2 FP inh 50.8 (no result: Fam108B counter, PME-1 inh) | PAFAH2 FP conf inactive
C/C(=N\NC(=S)Nc1ccccc1C)c1ccc(O)cc1	none
Cc1ccc(/C=C/C(=O)OCC(=O)NC(=O)NCc2ccccc2)cc1	none (no result: Fam108B counter)
CCCNC(=O)COC(=O)/C=C/c1ccc(C)o1	PAFAH2 FP inh 40 | PAFAH2 FP conf 37
O=C(NCc1ccccn1)c1ccccc1OCc1ccc(Cl)cc1Cl	none (no result: Fam108B counter)
O=C(Nc1cccc(Cl)c1)C1CCN(C(=O)c2cccs2)CC1	none
CCc1noc(C)c1C(=O)NCCc1ccccc1	none
COc1ccccc1C(=O)NCC(=O)OCc1csc(-c2ccccc2)n1	none
Nc1nnc(CC(=O)N/N=C/c2ccc(-c3ccc(Cl)cc3Cl)o2)s1	PAFAH2 FP inh 50 | PAFAH2 FP conf 31
COC(=O)c1ccc(/C=N/OCC(=O)NC2CCCC(C)C2C)cc1 (stereo unspecified)	none
O=C(O)CN1C(=O)c2ccc(C(=O)c3ccccc3)cc2C1=O	none
